TDP1 cell noCPT = qHTS for Inhibitors of human tyrosyl-DNA phosphodiesterase 1 (TDP1): qHTS in cells in absence of CPT; DT40 Tdp1-/- hTDP1 cells, no CPT, ATP luminescence, 48 h; Potency, µM (doses to about 46.2 µM), hits mostly inhibitors; 420,000 compounds, 15% hits; AID 686978, 2013; also: nearly all actives have a fitted effect of over 55% in size
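Camptothecin absent (DMSO only). Human TDP1-complemented DT40 knockout cells, 400 cells/well, 37 °C for minimum 48 hr; ATP measured via CellTiter-Glo, 30 min dark incubation, luminescence.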
IL-1B inflam inh = blocks inflammasome-driven IL-1 beta release. THP-1 LPS/ATP IL-1B secretion, AlphaLISA, 16 h; stronger effect = lower value. activity change, % at 57.5 µM. 360,000 compounds, 4.7% hits. AID 743279; in the data active = activity change below about -50%; inconclusive = mostly about -30% to -49%
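Secreted IL-1B measured by AlphaLISA bead assay after 16 h compound exposure of THP-1 cells; compounds (final up to 57.5 uM) added 1 h before LPS (250 ng/mL) and ATP (1.25 mM) stimulation; lower signal means less secretion.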
HT1080-NT tox = kills 2HG-producing HT-1080-NT fibrosarcoma cells; HT-1080-NT fibrosarcoma viability, CellTiter-Glo ATP luminescence, 48 h; Potency, µM (top dose mostly 46.1 µM), actives largely listed as cytotoxic; AID 686970; 360,000 compounds, 1.6% hits;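 also: NT is the 2HG producing partner of a matched IDH1 knockdown line; nearly all actives have a fitted effect of over 55% in size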
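Viability by CellTiter-Glo luminescence after 48 h compound exposure at 37C of HT-1080-NT cells (750/well, RPMI, 5% FBS). % activity scaled between DMSO wells and medium-only wells, then curve-fitted and categorized by curve class.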
HT1080 IDH1KD tx = HT-1080 IDH1 knockdown cell toxicity (counter line) | HT-1080 IDH1 knockdown viability, ATP luminescence, 48 h | Potency, µM (series often up to 46.1 µM), most hits filed as cytotoxic | 360,000 compounds, 2% hits | AID 686971
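In this qHTS, HT-1080 cells depleted of IDH1 are exposed for 48 h at 37 °C to compound titrations. Toxicity is scored from CellTiter-Glo luminescence, with DMSO as full viability and medium alone as none.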
DT40 TDP1 CPT = DT40-hTDP1 cell growth loss with CPT | chicken DT40 Tdp1-/-;hTDP1 cells + 20 nM CPT, ATP luminescence, 48 h | Potency, µM (doses to about 46.2 µM), most hits filed as inhibitors | 420,000 compounds, 12% hits; also: nearly all actives have a fitted effect of over 55% in size
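Chicken DT40 Tdp1-/- cells complemented with human TDP1, 400 cells/well, exposed to compounds plus 20 nM camptothecin for at least 48 h at 37 C; viability read as ATP content by CellTiter-Glo luminescence.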
A number is an active result; – = inactive; ? = inconclusive; · = no result shown; [ ] = remark or other dose. In the library only some 19% were active in any assay of this set; here they are far more common. Unless noted, calls follow the shape of the dose curve; as a rule, active = well fitted curve in the direction sought with a large enough effect; inconclusive = small, poorly fitted or top-dose-only effect, or another doubt; inactive = no such curve, though single readings can be large; an effect the other way counts as inactive or inconclusive.

SMILES	TDP1 cell noCPT	IL-1B inflam inh	HT1080-NT tox	HT1080 IDH1KD tx	DT40 TDP1 CPT
Cc1ccc(OCCn2cc(/C=N/NC(=O)c3ccncc3)c3ccccc32)cc1	23µM	?	–	?	?
CC(=O)OC1CCC23CC1(C)CCC2C(C)(C)CC3OC(C)=O (stereo not given)	–	·	·	·	–
CN(C)c1ccc(C(=C2C=CC(=[N+](C)C)C=C2)c2ccccc2)cc1	0.596µM	·	·	·	0.841µM
O=C(O)CCC(=O)Nc1ccccc1C(=O)NCc1ccco1	–	–	–	–	–
CCN(CC)S(=O)(=O)c1ccc(Cl)c(NC(=O)COc2ccccc2[N+](=O)[O-])c1	23.1µM	–	?	?	?
CCCNC(=O)C1CC(c2ccc(C(F)(F)F)cc2)=NO1 (stereo not given)	11.6µM	–	–	–	11.6µM
CSc1nnc(C)c(=O)n1COC(=O)c1ccc(S(=O)(=O)N2CCCC2)cc1	?	–	–	–	?
COC(=O)/C=C1\N/C(=N\c2nc(C)cc(C)n2)N(c2ccc(C)c(C)c2)C1=O	–	–	–	–	–
CCCCNc1c(-c2ccc(SC(C)CC)cc2)nc2ccccn12 (stereo not given)	16µM	–	?	?	13µM
CC(=O)Nc1ccc(S(=O)(=O)N2C(C)CCCC2C)cc1 (stereo not given)	?	–	–	–	?
COc1cccc(OC)c1C(=O)Nc1ccc(S(=O)(=O)Nc2nccc(C)n2)cc1	–	·	·	·	–
Nc1nc2c(nc(Br)n2C2CC(O)C(CO)O2)c(=O)[nH]1 (stereo not given)	–	·	·	·	–
OC[C@@H]1CN(CCN2CCOCC2)C[C@H](n2cnc3c(NC4CCCC4)ncnc32)O1	–	–	?	–	–
CCOC(=O)c1cc2sccc2n1CC(=O)N1c2ccccc2CC1C (stereo not given)	21µM	–	–	–	18µM
COc1ccc(-c2cc3nc(C)c(CCC(=O)NCc4ccccc4Cl)c(C)n3n2)c(OC)c1	13µM	·	·	·	18µM
CC(=O)N1CCN=C1SCc1cccc(C)c1	–	–	–	–	–
O=S(=O)(Nc1ccc(-c2csc(-c3ccccc3)n2)cc1)c1ccc(F)cc1	?	-101	–	–	?
O=C(c1cc(-c2ccc(Cl)cc2)n(-c2ccc(Cl)cc2)n1)N1CCOCC1	?	–	–	–	16µM
Cc1cccc(OCC(=O)N(Cc2ccco2)C2CCS(=O)(=O)C2)c1C (stereo not given)	?	–	–	–	–
COc1ccc(CC(=O)Nc2nc3ccccc3s2)cc1S(=O)(=O)N1CCOCC1	?	–	–	–	?
COc1ccc(C(NC(=O)C2CCN(Cc3cc(OC)cc(OC)c3)CC2)c2ccccn2)cc1 (stereo not given)	–	–	–	–	–
COc1ccc(C)cc1-n1c(SCC(=O)Nc2cccc(C(=O)O)c2)nc2ccccc2c1=O	–	–	–	–	–
COc1ccc(CC(=O)N/N=C(\C)c2cccc(NC(=O)C3CC3)c2)cc1	–	–	–	–	–
Cc1ccc(CCNC(=O)C2CCN(S(=O)(=O)c3ccc4c(c3)NC(=O)C(C)S4)CC2)cc1 (stereo not given)	18µM	-68	–	?	?
CC(C)CC(=O)Nc1ccccc1-c1nnn(CC(=O)N2CCOCC2)n1	–	–	–	–	–
SMILES	TDP1 cell noCPT	IL-1B inflam inh	HT1080-NT tox	HT1080 IDH1KD tx	DT40 TDP1 CPT
Cc1ccc(NC(=O)CCNS(=O)(=O)c2ccccc2)c(C(=O)c2ccccc2)c1	?	–	–	–	20.6µM
CC1CCCCN1C(=O)c1ccc(C(=O)c2ccccc2)cc1 (stereo not given)	15µM	–	–	–	?
Ic1ccc(Nc2nc(NCCN3CCOCC3)nc(N3CCCC3)n2)cc1	11µM	·	·	·	11µM
CN(C(=O)c1cccc(NC(=O)Cc2ccc(NC(=O)C3CCCN(C(=O)C4CCCCC4)C3)cc2)c1)C1CCCCC1 (stereo not given)	?	–	–	–	?
O=C(c1cc(C(F)(F)F)cc(C(F)(F)F)c1)N1CCC2(CCCN(c3ccncc3)C2)CC1	21µM	·	·	·	?
COC(=O)[C@@H]1CCCN1Cc1ccc2c(c1)CN(Cc1cccc(Cl)c1)CCO2	–	·	·	·	–[9.04 µM]
CCOCCCNC(=O)C1CCN(c2cc(C)nc3c(-c4ccc(Cl)cc4)c(C)nn23)CC1	–	·	·	·	–
CCc1nc2nc(C)c(NS(=O)(=O)c3ccc(Cl)s3)c(=O)n2[nH]1	–	–	–	–	–
CC1=C(C(=O)N(C(C)C)C(C)C)CC(CC(=O)NCc2cccs2)C(=O)N1Cc1ccccc1 (stereo not given)	?	–	–	–	?
Nc1nnnn1/N=C\c1ccc(Cl)c([N+](=O)[O-])c1	?	-61.5	–	–	?
Cc1cc(OCC(=O)NC(C)c2ccccc2)ccc1[N+](=O)[O-] (stereo not given)	16.4µM	–	–	?	18.4µM
CC(=O)c1ccc(NC(=O)CSc2nnc(Cn3cnc4ccccc43)o2)cc1	–	–	–	–	–
Cc1ccc(NC(=O)N2CCc3c([nH]c4ccccc34)C2c2ccccc2F)c(Cl)c1 (stereo not given)	23µM	·	·	·	?
O=C(NN=C1CCCCCCCCCCC1)c1cccc(S(=O)(=O)N2CCOCC2)c1	–	–	–	–	–
CCOC(=O)CNC(=O)N1CCc2cc(S(=O)(=O)N3CCC(C)CC3)ccc21	–	·	·	·	?
Cc1c(C(=O)N(C)C(C)c2ccccn2)oc2c(F)cccc12 (stereo not given)	–	–	–	–	–
CC1CC2=C(NC(=S)NC2c2cccc(F)c2)/C(=C/c2cccc(F)c2)C1 (stereo not given)	16µM	-64	–	?	?
COc1ccc(C2CC(c3cccs3)n3nc(N)nc3N2)cc1 (stereo not given)	?	-59	–	–	23µM
CCOc1ccc(OCC)c(NC(=O)C2CCCN(c3nc(C)cc(C)n3)C2)c1 (stereo not given)	21µM	–	–[9.24 µM]	?	23µM
Cc1cccc(C(=O)NCC(=O)Nc2ccncc2)c1	?	–	–	–	–
CCCCOCP(=O)(CC)COCCCC	?	–	–	–	–
CSc1nc(N(C)NC(=O)c2ccccc2)c2ccccc2n1	0.52µM	–	0.58µM	0.58µM	0.58µM
c1ccc(C[C@H]2CNCCN2CC2(c3ccccc3)CC2)cc1	?	–	–	–	?
CC1CCc2cc(F)ccc2N1C(=O)C1(C)CC1(Cl)Cl (stereo not given)	?	–	–	–	–
COc1ccc(Nc2c3c(nc4ccccc24)CCC3)cc1Cl	18.4µM	·	·	·	11.6µM
COc1ccc(-c2noc(CCC(=O)NCC3CCN(Cc4cccc(C)c4)CC3)n2)cc1	23.1µM	-71.9	–	–	?
COc1ccc(C)cc1NC(=O)c1c(C)oc2ncn(CC(C)C)c(=O)c12	23µM	·	·	·	?
COc1cc(CN2CCCC(CO)(Cc3ccccc3C)C2)cc2c1OCO2 (stereo not given)	?	-63	–	?	15µM
CN(C)C(=O)COc1ccc(C(=O)/C=C/c2cccnc2)cc1	13µM	-101.0	?	?	16.4µM
O=C(COc1ccc([N+](=O)[O-])cc1)N1CCC(c2nc3ccccc3s2)CC1	9.2µM	·	·	·	7.3µM

Compound activity deposited in PubChem BioAssay by National Center for Advancing Translational Sciences (NCATS).
